Activity calls are given as the source filed them. Rule for the calls: active = hit-call score of the fitted dose curve at least 0.9, where 1 is the maximum; inactive = score below 0.9.
How the values were obtained:
[1] = ATG_GLI_CIS: Attagene CIS-FACTORIAL HepG2 Assay for human Zinc Finger Protein GLI1 (AID 2282945); conditions: HepG2, Attagene cis-factorial reporter mRNA, GLI element; actives raise or lower the signal
Summary of the method: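 Transiently transfected HepG2 cells report endogenous transcription factor activity via cis-element-driven reporter units. After 24 h compound exposure, reporter mRNA was measured by RT-PCR with capillary electrophoresis; bidirectional fitting against DMSO baseline.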

[2] = biological target: Bile acid receptor (Homo sapiens) (UniProt Q96RI1); test: ATG_IR1_CIS: Attagene CIS-FACTORIAL HepG2 Assay for human Nuclear Receptor Subfamily 1 Group H Member 4 (NR1H4), IR1 submotif (AID 2282946); conditions: IR1 reporter transcription, actives raise or lower the signal
Summary of the method: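 Fluorescence of capillary-separated, HpaI-digested RT-PCR reporter products gave IR1-element mRNA induction in HepG2 cells 24 h after dosing. Endogenous transcription factors drove the cis-regulated reporters; activity was fitted bidirectionally against DMSO.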

[3] = ATG_GRE_CIS: Attagene CIS-FACTORIAL HepG2 Assay for human Glucocorticoid Response Elements (GRE) (AID 2282947); conditions: HepG2 GRE cis-reporter, Attagene multiplex mRNA; actives raise or lower the signal
Summary of the method: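 Fluorescence intensity of reporter-specific cDNA fragments, separated by capillary electrophoresis, provides the signal. Constructs carry cis-regulating promoters in transiently transfected HepG2 liver cells; 24 h incubation; fitting is bidirectional against DMSO.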

[4] = ATG_ISRE_CIS: Attagene CIS-FACTORIAL HepG2 Assay for human Interferon Regulatory Factor 1 (IRF1) binding to an Interferon-Stimulated Response Element (ISRE) (AID 2282948); conditions: HepG2 ISRE cis-reporter (Attagene), mRNA transcription readout; actives raise or lower the signal
Summary of the method: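 Uses HepG2 liver cells transfected with cis-regulated reporters and measures mRNA 24 h post-dosing through RT-PCR, primer-extension labelling and capillary electrophoresis, with DMSO as negative control.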

[5] = ATG_M_32_CIS: Attagene CIS-FACTORIAL HepG2 Assay for M32 Transcription Factor (Internal Marker) (AID 2282949); conditions: HepG2 Attagene cis-factorial M32 reporter, mRNA; actives raise or lower the signal;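 note: background control marker of the multiplexed CIS panel rather than a real target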
Summary of the method: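 HepG2 human liver cells transiently transfected with cis-promoter-driven multiple reporter transcription units, dosed 24 h. Reporter mRNA quantified by RT-PCR, FAM-labelled primer extension, HpaI digest and capillary electrophoresis; bidirectional fit versus DMSO baseline.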

[6] = ATG_M_06_CIS: Attagene CIS-FACTORIAL HepG2 Assay for M06 Transcription Factor (Internal Marker) (AID 2282950); conditions: HepG2 Attagene CIS-FACTORIAL M06 internal marker reporter; actives raise or lower the signal
Summary of the method: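 Serves as a background control readout. Transfected HepG2 exposed to compounds for 24 h, then reporter transcripts quantified by fluorescent RT-PCR and capillary electrophoresis. Both directions fitted against DMSO baseline.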

[7] = biological target: Hypoxia-inducible factor 1-alpha (Homo sapiens) (UniProt Q16665); test: ATG_HIF1a_CIS: Attagene CIS-FACTORIAL HepG2 Assay for human Hypoxia Inducible Factor 1 (HIF1A) (AID 2282951); conditions: HepG2 Attagene cis-factorial HIF1a reporter transcription; actives raise or lower the signal
Summary of the method: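 HepG2 cells transiently transfected with multiple cis-regulated reporter transcription units measure endogenous transcription factor activity. After 24 h exposure, reporter mRNA is quantified by RT-PCR with 6-FAM labelling, HpaI digestion and capillary electrophoresis. Bidirectional fitting against DMSO.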

[8] = biological target: Hepatocyte nuclear factor 6 (Homo sapiens) (UniProt Q9UBC0); test: ATG_HNF6_CIS: Attagene CIS-FACTORIAL HepG2 Assay for human Hepatocyte Nuclear Factor 6 (HNF6) (AID 2282952); conditions: HepG2 Attagene cis-factorial HNF6 reporter transcription; actives raise or lower the signal
Summary of the method: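 Endogenous factor activity read in transiently transfected HepG2 via promoter-regulated reporter transcripts. RNA harvested 24 h post-dosing, reverse-transcribed, PCR-amplified, FAM-labelled, HpaI-digested and resolved by capillary electrophoresis; fitted in both directions against DMSO.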

[9] = biological target: Heat shock factor protein 1 (Homo sapiens) (UniProt Q00613); test: ATG_HSE_CIS: Attagene CIS-FACTORIAL HepG2 Assay for human Heat Shock Transcription Factor 1 (HSE) (AID 2282953); conditions: HepG2 HSE cis-reporter, Attagene RNA transcription; actives raise or lower the signal
Summary of the method: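 Endogenous transcription factor activity in transiently transfected HepG2, read as reporter mRNA by RT-PCR with fluorescent capillary electrophoresis after 24 h. Gain or loss of signal fitted versus DMSO baseline.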

[10] = ATG_MRE_CIS: Attagene CIS-FACTORIAL HepG2 Assay for human Metal Responsive Element (MRE) (AID 2282954); conditions: HepG2 MRE cis-reporter transcription, Attagene multiplex; actives raise or lower the signal
Summary of the method: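 Measured here is mRNA induction from an MRE cis-element reporter in HepG2 after 24 h, quantified by fluorescence of labelled RT-PCR products on capillary electrophoresis; gain- and loss-of-signal fits use DMSO as baseline.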

[11] = ATG_PBREM_CIS: Attagene CIS-FACTORIAL HepG2 Assay for human Phenobarbital-responsive Enhancer Module (PBREM) (AID 2282955); conditions: HepG2 PBREM cis-reporter, Attagene multiplexed transcription; actives raise or lower the signal
Summary of the method: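 HepG2 cells transiently transfected with multiple cis-regulated reporter units measure endogenous transcription factor activity; 24 h compound exposure. Reporter mRNA quantified by RT-PCR, fluorescent labelling, HpaI digestion and capillary electrophoresis; bidirectional fit versus DMSO.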

[12] = biological target: Paired box protein Pax-6 (Homo sapiens) (UniProt P26367); test: ATG_Pax6_CIS: Attagene CIS-FACTORIAL HepG2 Assay for human Paired Box 6 (PAX6) (AID 2282956); conditions: HepG2 CIS-FACTORIAL PAX6 reporter transcription, RNA readout; actives raise or lower the signal
Summary of the method: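 DMSO-referenced bidirectional fits of reporter mRNA fluorescence; HepG2 with transient cis-promoter MRTUs, 24 h post-dose, RT-PCR plus capillary electrophoresis detection.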

[13] = ATG_PXRE_CIS: Attagene CIS-FACTORIAL HepG2 Assay for human Pregnane X Receptor Element (PXRE) (AID 2282957); conditions: HepG2 Attagene CIS-FACTORIAL PXRE reporter, mRNA; actives raise or lower the signal
Summary of the method: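 Reporter transcripts under endogenous PXR-responsive cis-regulation quantified from total RNA of transfected HepG2 cells 24 h post-dosing, via RT-PCR with fluorescent primer extension and capillary electrophoresis. Gain or loss of signal fitted against DMSO baseline.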

[14] = ATG_PPRE_CIS: Attagene CIS-FACTORIAL HepG2 Assay for human Peroxisome Proliferator-activated Response Element (PPRE) (AID 2282958); conditions: HepG2 PPRE cis-element reporter, Attagene transcription factor profiling; actives raise or lower the signal
Summary of the method: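 HepG2 cells are transiently transfected with multiplexed cis-promoter reporter units to report endogenous PPAR activity. After 24 h dosing, reporter mRNA is read by RT-PCR and capillary electrophoresis. Fitting is bidirectional against DMSO.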

[15] = ATG_RORE_CIS: Attagene CIS-FACTORIAL HepG2 Assay for human RAR-related Orphan Receptor Element (RORE) (AID 2282959); conditions: HepG2 Attagene cis-factorial RORE reporter, mRNA; actives raise or lower the signal
Summary of the method: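 HepG2 cells carrying transiently transfected cis-regulated reporter units; RORE-driven reporter mRNA quantified 24 h post-dosing by RT-PCR, 6-FAM primer extension, HpaI digestion and capillary electrophoresis. Bidirectional fit versus DMSO.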

[16] = ATG_Sox_CIS: Attagene CIS-FACTORIAL HepG2 Assay for human SRY-box transcription factor (SOX) (AID 2282960); conditions: HepG2 Attagene cis-factorial SOX reporter, mRNA; actives raise or lower the signal
Summary of the method: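 HepG2 cells transiently transfected with multiple cis-regulated reporter units, then dosed for 24 h. Reporter mRNA quantified by RT-PCR, fluorescent labelling, HpaI digestion and capillary electrophoresis; bidirectional fit versus DMSO.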

[17] = biological target: Transcription factor Sp1 (Homo sapiens) (UniProt P08047); test: ATG_Sp1_CIS: Attagene CIS-FACTORIAL HepG2 Assay for human Specificity Protein 1 (Sp1) (AID 2282961); conditions: HepG2 Sp1 cis-reporter transcription, actives raise or lower the signal
Summary of the method: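 HepG2 cells transiently transfected with multiplexed cis-regulated reporter constructs, chemical exposure 24 h. Reporter mRNA quantified by RT-PCR with capillary electrophoresis; bidirectional fit relative to DMSO.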

[18] = ATG_SREBP_CIS: Attagene CIS-FACTORIAL HepG2 Assay for human Sterol Regulatory Element Binding (SREBP) (AID 2282962); conditions: HepG2 Attagene cis-factorial SREBP reporter, mRNA; actives raise or lower the signal
Summary of the method: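 In this cis-format assay, HepG2 liver cells express reporters controlled by promoter elements responsive to native transcription factors. Exposure lasts 24 h; reporter mRNA fluorescence from capillary electrophoresis gives the signal, fitted bidirectionally against DMSO.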

[19] = biological target: Signal transducer and activator of transcription 3 (Homo sapiens) (UniProt P40763); test: ATG_STAT3_CIS: Attagene CIS-FACTORIAL HepG2 Assay for human Signal Transducer and Activator of Transcription 3 (STAT3) (AID 2282963); conditions: HepG2, Attagene cis-factorial STAT3 reporter transcription; actives raise or lower the signal
Summary of the method: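 Fluorescence intensity of 6-FAM-labelled reporter fragments, separated by capillary electrophoresis after RT-PCR, gave the signal. Cells were HepG2 transfected with cis-element reporter units and treated 24 h; fitting was bidirectional relative to DMSO.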

[20] = ATG_TA_CIS: Attagene CIS-FACTORIAL HepG2 Assay for human TA Basal Promoter (AID 2282964); conditions: HepG2 Attagene CIS-factorial TA basal promoter reporter; actives raise or lower the signal
Summary of the method: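 Background-control readout: TA basal promoter reporter mRNA, fitted in both directions relative to DMSO. Measured by RT-PCR and capillary electrophoresis 24 hours after treating HepG2 human liver cells transiently carrying multiplexed cis-regulated reporter constructs.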

Measured: AC50

Chain of Hepatocyte nuclear factor 6 (Homo sapiens) (Q9UBC0 whole entry, looked up): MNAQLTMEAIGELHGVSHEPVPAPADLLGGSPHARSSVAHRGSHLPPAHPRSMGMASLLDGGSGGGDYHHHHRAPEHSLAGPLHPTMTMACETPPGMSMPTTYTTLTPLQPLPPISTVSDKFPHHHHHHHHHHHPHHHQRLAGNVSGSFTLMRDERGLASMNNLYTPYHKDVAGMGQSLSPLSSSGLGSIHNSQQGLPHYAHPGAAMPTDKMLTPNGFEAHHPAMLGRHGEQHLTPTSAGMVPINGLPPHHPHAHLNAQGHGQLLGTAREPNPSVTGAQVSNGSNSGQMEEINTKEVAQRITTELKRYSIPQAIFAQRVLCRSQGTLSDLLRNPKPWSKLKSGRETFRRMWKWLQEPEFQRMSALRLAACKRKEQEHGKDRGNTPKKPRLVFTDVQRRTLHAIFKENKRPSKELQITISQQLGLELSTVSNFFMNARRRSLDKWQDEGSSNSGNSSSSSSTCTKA
Chain of Hypoxia-inducible factor 1-alpha (Homo sapiens) (Q16665 whole entry, looked up): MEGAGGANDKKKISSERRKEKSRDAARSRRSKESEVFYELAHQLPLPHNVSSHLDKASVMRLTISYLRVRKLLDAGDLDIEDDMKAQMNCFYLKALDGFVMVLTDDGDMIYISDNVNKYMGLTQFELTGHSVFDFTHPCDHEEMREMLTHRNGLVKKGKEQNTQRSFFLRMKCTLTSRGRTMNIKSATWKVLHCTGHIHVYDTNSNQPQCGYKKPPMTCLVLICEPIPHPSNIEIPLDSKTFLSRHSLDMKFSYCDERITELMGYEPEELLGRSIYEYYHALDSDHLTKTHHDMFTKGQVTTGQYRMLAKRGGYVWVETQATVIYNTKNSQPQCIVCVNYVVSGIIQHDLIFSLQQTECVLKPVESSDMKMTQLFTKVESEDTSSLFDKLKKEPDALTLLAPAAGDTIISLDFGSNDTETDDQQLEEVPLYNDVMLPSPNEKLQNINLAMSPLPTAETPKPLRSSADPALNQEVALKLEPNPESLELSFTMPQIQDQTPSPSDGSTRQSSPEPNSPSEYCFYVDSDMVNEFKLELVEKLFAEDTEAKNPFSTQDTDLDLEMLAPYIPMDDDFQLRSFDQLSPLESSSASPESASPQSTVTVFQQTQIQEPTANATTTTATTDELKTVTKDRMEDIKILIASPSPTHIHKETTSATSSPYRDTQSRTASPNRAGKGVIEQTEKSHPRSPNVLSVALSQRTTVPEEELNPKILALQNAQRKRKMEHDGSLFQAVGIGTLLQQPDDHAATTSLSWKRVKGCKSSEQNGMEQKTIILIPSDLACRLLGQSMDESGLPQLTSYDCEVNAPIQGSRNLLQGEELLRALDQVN
Chain of Transcription factor Sp1 (Homo sapiens) (P08047 whole entry, looked up): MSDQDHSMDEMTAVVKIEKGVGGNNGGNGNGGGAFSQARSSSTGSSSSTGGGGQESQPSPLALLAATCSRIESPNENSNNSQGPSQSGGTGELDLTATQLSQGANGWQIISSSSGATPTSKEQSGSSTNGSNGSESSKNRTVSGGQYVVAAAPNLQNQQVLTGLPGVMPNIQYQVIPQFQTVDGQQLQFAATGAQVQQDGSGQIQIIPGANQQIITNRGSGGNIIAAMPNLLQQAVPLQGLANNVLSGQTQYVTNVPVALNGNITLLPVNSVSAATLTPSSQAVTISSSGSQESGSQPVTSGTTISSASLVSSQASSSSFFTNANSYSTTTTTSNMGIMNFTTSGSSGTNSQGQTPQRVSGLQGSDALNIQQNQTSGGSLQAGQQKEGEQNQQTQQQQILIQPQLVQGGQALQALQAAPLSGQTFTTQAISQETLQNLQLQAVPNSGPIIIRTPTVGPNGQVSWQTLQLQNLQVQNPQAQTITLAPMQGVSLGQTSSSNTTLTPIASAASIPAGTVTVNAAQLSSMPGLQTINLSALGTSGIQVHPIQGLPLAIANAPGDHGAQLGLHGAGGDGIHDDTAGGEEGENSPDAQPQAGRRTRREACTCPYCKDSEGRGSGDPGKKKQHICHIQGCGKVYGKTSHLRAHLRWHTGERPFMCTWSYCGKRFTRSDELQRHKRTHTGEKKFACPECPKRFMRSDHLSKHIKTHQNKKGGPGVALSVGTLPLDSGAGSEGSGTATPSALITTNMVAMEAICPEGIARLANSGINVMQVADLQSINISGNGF
Chain of Bile acid receptor (Homo sapiens) (Q96RI1 whole entry, looked up): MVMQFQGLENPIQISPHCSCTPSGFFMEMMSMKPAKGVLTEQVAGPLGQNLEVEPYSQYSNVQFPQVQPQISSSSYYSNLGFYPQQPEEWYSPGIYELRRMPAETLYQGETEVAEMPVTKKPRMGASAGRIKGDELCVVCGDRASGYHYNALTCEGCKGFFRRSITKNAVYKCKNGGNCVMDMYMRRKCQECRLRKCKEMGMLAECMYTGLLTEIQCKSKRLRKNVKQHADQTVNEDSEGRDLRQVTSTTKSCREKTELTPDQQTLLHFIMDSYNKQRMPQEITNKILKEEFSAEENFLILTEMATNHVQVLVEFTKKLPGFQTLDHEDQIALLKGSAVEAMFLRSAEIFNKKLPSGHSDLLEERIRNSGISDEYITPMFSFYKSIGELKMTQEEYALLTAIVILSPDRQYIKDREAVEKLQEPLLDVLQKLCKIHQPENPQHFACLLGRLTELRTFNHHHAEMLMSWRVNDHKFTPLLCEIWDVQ
Chain of Paired box protein Pax-6 (Homo sapiens) (P26367 whole entry, looked up): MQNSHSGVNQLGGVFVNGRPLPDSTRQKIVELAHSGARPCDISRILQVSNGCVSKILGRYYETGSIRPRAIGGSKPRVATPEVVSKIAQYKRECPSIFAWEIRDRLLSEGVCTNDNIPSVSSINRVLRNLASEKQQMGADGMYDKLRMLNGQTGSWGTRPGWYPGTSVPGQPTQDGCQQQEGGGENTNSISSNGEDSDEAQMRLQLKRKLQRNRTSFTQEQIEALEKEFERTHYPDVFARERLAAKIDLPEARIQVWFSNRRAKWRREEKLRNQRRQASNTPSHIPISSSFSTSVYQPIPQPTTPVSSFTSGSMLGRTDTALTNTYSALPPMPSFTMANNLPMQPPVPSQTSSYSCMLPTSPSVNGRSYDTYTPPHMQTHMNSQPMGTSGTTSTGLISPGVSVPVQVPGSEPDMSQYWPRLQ
Chain of Heat shock factor protein 1 (Homo sapiens) (Q00613 whole entry, looked up): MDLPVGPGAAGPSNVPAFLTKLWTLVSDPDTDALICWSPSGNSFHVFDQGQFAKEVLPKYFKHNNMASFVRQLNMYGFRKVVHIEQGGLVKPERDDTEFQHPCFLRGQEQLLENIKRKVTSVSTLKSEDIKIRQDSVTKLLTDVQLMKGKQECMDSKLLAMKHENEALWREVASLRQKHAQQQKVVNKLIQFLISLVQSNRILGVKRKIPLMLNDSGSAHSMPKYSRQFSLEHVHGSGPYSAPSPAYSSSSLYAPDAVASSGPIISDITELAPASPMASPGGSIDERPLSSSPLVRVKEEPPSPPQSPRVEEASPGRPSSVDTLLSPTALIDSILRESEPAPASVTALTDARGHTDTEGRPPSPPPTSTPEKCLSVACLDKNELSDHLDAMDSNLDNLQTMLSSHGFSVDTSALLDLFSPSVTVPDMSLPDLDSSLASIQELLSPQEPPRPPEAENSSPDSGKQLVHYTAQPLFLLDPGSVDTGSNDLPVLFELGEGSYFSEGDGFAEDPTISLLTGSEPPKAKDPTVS
Chain of Signal transducer and activator of transcription 3 (Homo sapiens) (P40763 whole entry, looked up, the tested form may be a part): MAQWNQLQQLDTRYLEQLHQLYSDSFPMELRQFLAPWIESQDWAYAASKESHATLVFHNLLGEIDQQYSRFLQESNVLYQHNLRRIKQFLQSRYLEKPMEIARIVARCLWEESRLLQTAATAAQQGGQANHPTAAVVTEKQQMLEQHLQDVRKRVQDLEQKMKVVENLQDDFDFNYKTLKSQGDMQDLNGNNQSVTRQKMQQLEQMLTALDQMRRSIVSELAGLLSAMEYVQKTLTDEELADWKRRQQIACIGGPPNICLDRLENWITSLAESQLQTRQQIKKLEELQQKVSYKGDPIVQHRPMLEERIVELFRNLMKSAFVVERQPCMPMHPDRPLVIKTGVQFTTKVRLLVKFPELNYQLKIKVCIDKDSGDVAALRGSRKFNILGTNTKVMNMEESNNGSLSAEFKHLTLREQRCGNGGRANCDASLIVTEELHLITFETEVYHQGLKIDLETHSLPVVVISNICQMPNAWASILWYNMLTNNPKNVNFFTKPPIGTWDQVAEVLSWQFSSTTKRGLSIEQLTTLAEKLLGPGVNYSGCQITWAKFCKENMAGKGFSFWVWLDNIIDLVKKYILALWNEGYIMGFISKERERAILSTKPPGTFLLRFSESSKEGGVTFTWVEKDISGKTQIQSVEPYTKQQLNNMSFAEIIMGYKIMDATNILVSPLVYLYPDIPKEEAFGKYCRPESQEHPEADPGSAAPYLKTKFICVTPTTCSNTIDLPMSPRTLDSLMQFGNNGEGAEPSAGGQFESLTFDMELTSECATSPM

C#CC(O)CCC (centres undefined)
inactive: all assays above

C=C(C)CCCC
inactive: all assays above

Cc1cc(C)c(O)c(C(C)(C)C)c1
active: [13] 27.1 µM
inactive: all other assays above

OCCCCl
inactive: all assays above

NC(=O)C(F)(F)C(F)(F)C(F)(F)C(F)(F)C(N)=O
inactive: all assays above

O=C(O)CCC(F)(F)C(F)(F)C(F)(F)F
inactive: all assays above

CCCCCCCCCCCCCC[P+](CCCC)(CCCC)CCCC
active: [9] 0.82 µM | [10] 0.871 µM | [12] 0.81 µM | [17] 0.969 µM | [18] 1.24 µM
inactive: all other assays above

COc1ccccc1C=O
active: [7] 27.7 µM
not listed: [15]
inactive: all other assays above

CCN(CCO)S(=O)(=O)C(F)(F)C(F)(F)C(F)(F)C(F)(F)C(F)(F)C(F)(F)C(F)(F)C(F)(F)F
active: [13] 9.56 µM
inactive: all other assays above

O=C(Cl)C(F)(F)C(F)(F)C(F)(F)C(F)(F)C(F)(F)C(F)(F)F
active: [14] 60.3 µM
inactive: all other assays above

O=S(=O)(Cl)C(F)(F)C(F)(F)C(F)(F)C(F)(F)C(F)(F)C(F)(F)C(F)(F)C(F)(F)F
active: [13] 28.3 µM | [14] 36.6 µM
inactive: all other assays above

OCC1CCCO1 (centres undefined)
inactive: all assays above

Cc1ccc([N+](=O)[O-])c(C)c1
inactive: all assays above

From PubChem BioAssay (EPA / NIEHS)
